{
  "source": "PubChem BioAssay (NCI)",
  "note": "This is part of a sample that, as a whole, favours compounds with a hit. Of some 83,000 tested, about 20% had one in any assay.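 The endpoint reported here, percent growth, reads 100 for growth as untreated, 0 for no net growth and -100 for all cells dead.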 Calls of active or inactive are those of the source. Rule for the calls: active = growth percent below 10; inactive = the rest.",
  "data": [
    {"tested_on": "MALME-3M melanoma", "assay": "NCI-60 one-dose screen, 48 h (100 = growth as untreated, 0 = no growth, -100 = all killed)", "details": "10 µM unless noted", "values": [
      {"smiles": "COc1cc(-c2nc(-c3nc4cc(C(=O)c5ccccc5)ccc4[nH]3)cc3c2[nH]c2ccccc23)cc(OC)c1OC", "growth": "102% (inactive)"},
      {"smiles": "COc1cc(C2=NOC(c3cc(OC)c(OC)c(OC)c3)C2)ccc1OCCCCOc1cc2c(cc1OC)C(=O)N1CCC[C@H]1C=N2", "note": "(stereo partly specified)", "growth": "-72.2% (active)"},
      {"smiles": "O=C(CCCCCCc1nc2ccc(Br)cc2[nH]1)NO", "growth": "-6.27% (active)"},
      {"smiles": "CCCCOc1ncnc2nc[nH]c12", "growth": "103% (inactive)"},
      {"smiles": "CC(C)=CCC[C@H](C)c1ccc(C)c2c1OCN(CCO)C2", "growth": "89.5% (inactive)"},
      {"smiles": "O=C(Nc1cccc(Cl)c1)Nc1cc(C(F)(F)F)ccc1Cl", "growth": "5.85% (active)"},
      {"smiles": "CCCCC(CCc1ccccn1)C(=O)c1ccccc1", "note": "(stereo unspecified)", "growth": "119% (inactive)"},
      {"smiles": "Nc1cccc(S(=O)(=O)c2cccc(N)c2)c1", "growth": "115% (inactive)"},
      {"smiles": "O=C(Nc1ccc2ncnc(Nc3ccc(F)c(Cl)c3)c2c1)c1cccs1", "growth": "66.4% (inactive)"},
      {"smiles": "O=[N+]([O-])c1ccccc1CN1CCCCC1", "growth": "121% (inactive)"},
      {"smiles": "COc1cc2c(cc1OCCCOc1cc3c(cc1OC)C(=O)N1CCC[C@H]1C=N3)C=CC(C)(C)O2", "growth": "152% (inactive)"},
      {"smiles": "CCCCCCCCCC1=NC(C)(C)CN1C(C)(C)CO", "growth": "106% (inactive)"},
      {"smiles": "COCCn1c(Nc2ccc(C(=O)NO)cc2)nc2ccccc21", "growth": "30.6% (inactive)"},
      {"smiles": "O=C(CSc1ccc(Cl)cc1)Nc1ccc(-c2nc3ccccc3s2)c(Cl)c1", "growth": "108% (inactive)"},
      {"smiles": "COc1cc(/C=C2\\C(=O)Nc3ccc(N(C)C)cc32)cc(OC)c1OC", "growth": "37.2% (inactive)"},
      {"smiles": "CC(C)(C)NC(=O)C(OC(=O)C1CCc2cc(F)ccc2O1)c1ccccc1Cl", "note": "(stereo unspecified)", "growth": "94.4% (inactive)"}
    ]}
  ]
}
